Assay outcomes deposited in PubChem by National Center for Advancing Translational Sciences (NCATS).
Hits are enriched below; roughly 12% of the tested compounds scored in any of these assays.
Sm TGR inh: S. mansoni TGR enzyme inhibition. Q962Y6. purified TGR, DTNB reduction, TNB absorbance 405 nm. Potency, µM (highest dose often 114 µM), without a hit: at the top dose activity change, negative = inhibition, actives largely listed as inhibitors. 3% of 360,000 active; also: % is scaled to controls: 0 for no effect and ±100 for the full control effect; nearly all actives have a fitted effect of over 60% in size
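Kinetic colorimetric format: TGR-catalysed, NADPH-driven DTNB reduction monitored via TNB absorbance. Enzyme dispensed at 20 nM; compound exposure 15 min at room temperature before reaction start.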
AmpC no deterg: AmpC beta-lactamase inhibition without detergent. P00811. AmpC nitrocefin hydrolysis, absorbance 480 nm, 0.0001% Triton. Potency, µM (titrated, usually from 57.1 µM), without a hit: at the top dose activity change, negative = inhibition, most hits filed as inhibitors. 0.52% of 330,000 active. AID 485341;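 also: plate controls were no compound for no effect and no enzyme for full effect; nearly all actives have a fitted effect of over 20% in size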
Target sequence (P00811 whole entry, looked up): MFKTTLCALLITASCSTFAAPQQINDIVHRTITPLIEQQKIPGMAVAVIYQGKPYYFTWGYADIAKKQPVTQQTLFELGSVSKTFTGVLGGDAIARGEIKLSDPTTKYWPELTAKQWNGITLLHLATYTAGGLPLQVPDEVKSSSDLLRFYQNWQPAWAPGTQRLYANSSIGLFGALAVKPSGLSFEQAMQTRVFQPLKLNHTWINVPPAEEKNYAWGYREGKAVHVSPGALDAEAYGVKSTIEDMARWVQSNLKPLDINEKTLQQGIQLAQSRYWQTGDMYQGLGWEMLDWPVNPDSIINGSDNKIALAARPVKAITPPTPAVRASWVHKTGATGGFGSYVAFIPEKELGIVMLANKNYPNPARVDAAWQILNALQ
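AmpC (5.3 nM in the dispensed reagent) in 20 mM phosphate pH 7.0 with 0.01% (detergent screen) or 0.0001% Triton X-100 was preincubated with compounds for 15 min at room temperature. Nitrocefin was then added from an 800 uM solution, and hydrolysis was followed at 480 nm.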
SARS PLpro yeast: SARS-CoV PLP inhibition in yeast; 0.19% of 330,000 active; Potency, µM (doses to about 32.9 µM), inactives show at the highest dose activity, positive = growth rescue, hits mostly activators; S. cerevisiae expressing SARS-CoV PLpro, growth rescue; calls by dose curve; also: 0% is about no effect; nearly all actives have a fitted effect of over 55% in size
AmpC inh detg: AmpC beta-lactamase inhibition with detergent present; P00811; AID 485294; AmpC hydrolysis of nitrocefin, absorbance 480 nm, 0.01% Triton; 0.041% of 370,000 active; Potency, µM (series often up to 114 µM), for inactives: at the highest dose activity change, negative = inhibition, actives largely listed as inhibitors;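 also: 0% = no-compound wells and -100% = no-enzyme wells; nearly all actives have a fitted effect of over 25% in size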
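20 mM phosphate pH 7.0 + 0.01% (detergent screen) or 0.0001% Triton X-100; 5.3 nM AmpC reagent; cpd preinc 15 min RT; nitrocefin (800 uM stock) to start; A480 q20 s × 4 min; Activity was normalised to no-enzyme and no-compound control wells.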
Pf growth 96h: P. falciparum growth inhibition at 96 hour, primary screen for plastid delayed-death inhibitors. 6.9% of 320,000 active. Potency, µM (titrated, usually from 28.7 µM), inactives show at the highest dose activity change, negative = inhibition, actives largely listed as inhibitors. P. falciparum luciferase reporter growth, 96 h. AID 504834; also: % is scaled to controls: 0 for no effect and ±100 for the full control effect
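P. falciparum expressing integrated firefly luciferase, in erythrocytes at 2% hematocrit, 0.05% parasitemia, incubated with compounds 96 h at 37 C, 5% CO2. Growth inhibition read as loss of luminescence; two-generation exposure targets delayed-death apicoplast inhibitors.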
Pf growth 48h: inhibits P. falciparum growth in the first generation, 48 h. 5.9% of 310,000 active. P. falciparum luciferase growth in erythrocytes, 48 h. Potency, µM (top dose mostly 28.7 µM), inactives show at the top dose activity change, negative = inhibition, hits mostly inhibitors; also: % is scaled to controls: 0 for no effect and ±100 for the full control effect
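A one-generation exposure of luciferase-tagged malaria parasites in RPMI 1640/Albumax erythrocyte culture, 37 C and 5% CO2. Inhibition is inferred from decreased luminescence after adding detection reagent.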
* = called active by the depositor; [ ] = remark or other dose. Unless noted, calls follow the shape of the dose curve; as a rule, active = well fitted curve in the direction sought with a large enough effect; inconclusive = small, poorly fitted or top-dose-only effect, or another doubt; inactive = no such curve, though single readings can be large; an effect the other way counts as inactive or inconclusive. Potency is read from the fitted curve at half-maximal effect.

For Cc1cc2nc(/C=C/c3cccnc3)[nH]c2cc1C the results were Sm TGR inh 12%, AmpC no deterg -55%, SARS PLpro yeast -3%, AmpC inh detg inconclusive, Pf growth 96h -1% and Pf growth 48h -81%.
For CCOC(=O)c1sc(NC(=O)c2cccc(S(=O)(=O)N3c4ccccc4CC3C)c2)cc1C (stereo not given) the results were Sm TGR inh 1%, AmpC no deterg -32%, SARS PLpro yeast -9%, AmpC inh detg 0%, Pf growth 96h inconclusive and Pf growth 48h 2.9µM*.
O=S1(=O)CCO[C@H]2Cc3ccccc3[C@H]2N1Cc1ccccc1Br was read as Sm TGR inh -3%, AmpC no deterg -11%, SARS PLpro yeast -19%, AmpC inh detg inconclusive, Pf growth 96h 17µM* and Pf growth 48h 12%.
Screening Cc1c(N=NC2=C(O)CC(C)(C)CC2=O)c(=O)n(-c2ccccc2)n1C returned Sm TGR inh 13µM*, AmpC no deterg -29%, SARS PLpro yeast 0%, AmpC inh detg inconclusive, Pf growth 96h 2.1µM* and Pf growth 48h -21%.
`CC(C)C[C@H](NC(=O)N1CCn2c1nc1ccccc12)C(=O)N1CCCCC1` gave Sm TGR inh 5%, AmpC no deterg 131%, SARS PLpro yeast 3%, AmpC inh detg -8%, Pf growth 96h inconclusive and Pf growth 48h inconclusive.
For COc1cc2c(cc1C1C(C#N)=C(N)OC3=C1C(=O)CC(C)(C)C3)OCO2 (stereo not given) the results were Sm TGR inh 89µM*, AmpC no deterg -25%, SARS PLpro yeast 4%, AmpC inh detg -1%, Pf growth 96h 6% and Pf growth 48h inconclusive.
Screening CCOc1ccc(OCC)c(S(=O)(=O)n2ccnc2C)c1 returned Sm TGR inh 10%, AmpC no deterg -5%, SARS PLpro yeast -17%, AmpC inh detg 6%, Pf growth 96h inconclusive and Pf growth 48h 140%.
Screening Cc1ccc(S(=O)(=O)N2CC(O)C[C@H]2C(=O)OCC(=O)Nc2ccc(N3CCCCC3)cc2)cc1C (stereo not given in full) returned Sm TGR inh -13%, AmpC no deterg 217%, SARS PLpro yeast 2%, AmpC inh detg -12%, Pf growth 96h 26% and Pf growth 48h 62%.
Screening CN(C(=O)c1ccc2c(c1)OCO2)C1CCS(=O)(=O)C1 (stereo not given) returned Sm TGR inh 1%, AmpC no deterg -12%, SARS PLpro yeast -2%, AmpC inh detg inconclusive, Pf growth 96h 20% and Pf growth 48h 9%.
Screening COc1cc(NC(=O)c2ccc(F)cc2)c(OC)cc1Cl returned Sm TGR inh 1%, AmpC no deterg -11%, SARS PLpro yeast 13%, AmpC inh detg 0%, Pf growth 96h -7% and Pf growth 48h 28%.
Screening CCOc1ccc(Nc2nc(NCC3CCCO3)c3ccccc3n2)cc1 (stereo not given) returned Sm TGR inh -15%, AmpC no deterg -2%, SARS PLpro yeast -2%, AmpC inh detg -10%, Pf growth 96h -19% and Pf growth 48h 1.2µM*.
For CC(/C=N/NC(=O)c1ccncc1)=C\c1ccccc1 the results were Sm TGR inh -3%, AmpC no deterg -8%, SARS PLpro yeast 1%, AmpC inh detg -11%, Pf growth 96h 33% and Pf growth 48h inconclusive.
Screening CCOC(=O)c1cnc2ccc(OCC)cc2c1NCc1ccccc1 returned Sm TGR inh -17%, AmpC no deterg 85%, SARS PLpro yeast -8%, AmpC inh detg -1%, Pf growth 96h inconclusive and Pf growth 48h 12µM*.
`N#Cc1cccc(C(c2nnnn2C2CCCC2)N2CCCCCC2)c1` (stereo not given) gave Sm TGR inh 4%, AmpC no deterg -18%, SARS PLpro yeast -8%, AmpC inh detg 0%, Pf growth 96h 12µM* and Pf growth 48h inconclusive.
`Cn1c(O)c(/C=N/N2CCOCC2)c(=O)n(C)c1=S` gave Sm TGR inh -8%, AmpC no deterg -9%, SARS PLpro yeast -3%, AmpC inh detg -1%, Pf growth 96h 36% and Pf growth 48h 13µM*.
`Cc1cccc(NC(=O)c2nc[nH]c2C(=O)N2CCN(C(=O)OC(C)(C)C)CC2)c1` gave Sm TGR inh 48%, AmpC no deterg 17%, SARS PLpro yeast -1%, AmpC inh detg 3%, Pf growth 96h inconclusive and Pf growth 48h 0%.
Screening O=S(=O)(c1cccc(Br)c1)N1CCN(c2ccnc3cc(Cl)ccc23)CC1 returned Sm TGR inh -1%, AmpC no deterg 24%, SARS PLpro yeast -12%, AmpC inh detg -8%, Pf growth 96h 1.9µM* and Pf growth 48h 3.7µM*.
O=C(/C=C/c1ccccc1)NCCCNC(=O)/C=C/c1ccccc1 was read as Sm TGR inh -2%, AmpC no deterg -4%[11.4 µM], SARS PLpro yeast 0%, AmpC inh detg 3%, Pf growth 96h 8.3µM* and Pf growth 48h inconclusive.
For COC(=O)c1ccc(Cl)c(NC(=O)c2ccc(-c3ccccc3)cc2)c1 the results were Sm TGR inh -25%, AmpC no deterg -4%, SARS PLpro yeast 5%, AmpC inh detg inconclusive, Pf growth 96h -2% and Pf growth 48h 3%.
CCN(CC)S(=O)(=O)c1ccc2oc(SCC(=O)NC3CC3)nc2c1 was read as Sm TGR inh -15%, AmpC no deterg -19%, SARS PLpro yeast -4%, AmpC inh detg 7%, Pf growth 96h 22% and Pf growth 48h 11%.
Screening COc1ccc(-c2nn(-c3ccccc3)cc2C(=O)N2CCN(C(=O)c3ccco3)CC2)cc1 returned AmpC no deterg 27% and SARS PLpro yeast -1%.
For CCN(CC)c1ccc(NC(=S)NC(=O)c2ccco2)cc1 the results were Sm TGR inh 11µM*, AmpC no deterg -21%, SARS PLpro yeast -2%, AmpC inh detg inconclusive, Pf growth 96h 37% and Pf growth 48h inconclusive.
C=CCc1ccc(OCC(O)CN2CCN(c3ccccc3OC)CC2)c(OC)c1 (stereo not given) was read as Sm TGR inh 0%, AmpC no deterg 156%, SARS PLpro yeast 1%, AmpC inh detg -3%, Pf growth 96h 44% and Pf growth 48h 0%.
